Assay results reported in PubChem BioAssay (NCI).
Compounds without any hit were thinned out: in the full panel of roughly 83,000, 20% have a hit.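 48-hour exposure, single concentration, 96-well plates; percent growth endpoint where 0 means no net growth. Active: below 10.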 A number with no mark means an inactive call. Active and inactive are the calls of the source.

Key:
Test in all cases: NCI-60 one-dose screen, 48 h (100 = growth as untreated, 0 = no growth, -100 = all killed)
Conditions in all cases: 10 µM unless noted
[1] = system: DU-145 prostate
[2] = system: K-562 leukemia
[3] = system: MALME-3M melanoma
[4] = system: MDA-MB-231 breast
[5] = system: RXF 393 renal
[6] = system: SF-268 CNS
[7] = system: SF-295 CNS
[8] = system: SF-539 CNS
[9] = system: UACC-257 melanoma
[10] = system: M14 melanoma
[11] = system: HCT-15 colon
[12] = system: HT29 colon
[13] = system: SNB-75 CNS
[14] = system: SNB-19 CNS
[15] = system: U251 CNS
[16] = system: PC-3 prostate
[17] = system: SK-MEL-5 melanoma
[18] = system: UACC-62 melanoma
[19] = system: LOX IMVI melanoma
[20] = system: SK-MEL-28 melanoma

Structure (SMILES) | growth [1] [%] | growth [2] | growth [3] [%] | growth [4] [%] | growth [5] | growth [6] [%] | growth [7] [%] | growth [8] | growth [9] [%] | growth [10] [%] | growth [11] | growth [12] | growth [13] [%] | growth [14] [%] | growth [15] | growth [16] | growth [17] | growth [18] [%] | growth [19] | growth [20] [%]
CC1(C)Cc2c(Br)c(Br)c(Br)c(OCC(O)CN3CCOCC3)c2O1 (stereo not given) | 106 | 44.1% | 35 | 83.2 | 70.6% | 105 | 113 | 92.9% | 97.3 | 94.5 | 88.2% | 64.6% | 94 | 100 | 93.5% | 9.22% (active) | 66.5% | 94.6 | 87.1% | 137
CNS(=O)(=O)c1cccc(-c2ccc3c4c(n(C)c(=O)c3c2)-c2ccccc2C4=O)c1 | 20.7 | 41.3% | 55 | 87.1 | 96.5% | 58.6 | 24.1 | 53.8% | 96.3 | 60.1 | 30.5% | 45.8% | 65.9 | 31.3 | 23.2% | 73.4% | 48.3% | 56.3 | 35.1% | 93
Cc1nccc2c3ccc(OCc4cn(-c5ccccc5)nn4)cc3n(CCCc3ccccc3)c12 | 88.6 | 36.5% | 90.4 | 79.6 | 69.7% | 88.3 | 74.8 | 78.2% | 55.9 | 83.3 | 56.9% | 38.5% | 73.8 | 79.3 | 76.8% | 65.1% | 80.4% | 83.3 | 81.3% | 99
COc1cccc(C(=O)OCCn2nc3c4c(cccc42)C(=O)c2ccccc2-3)c1O | 54.7 | 13.7% | 62.6 | 62.2 | 53% | 55.8 | 17.1 | 9.58% (active) | 79.4 | 36.2 | 28% | 79.3% | 22.8 | 38.3 | 33.9% | 20.5% | 36.4% | 31.3 | 37.6% | 72.5
COc1cc(C2=NN(C(C)=O)C(c3cccc(Nc4ccnc5cc(C(F)(F)F)ccc45)c3)C2)cc(OC)c1OC (stereo not given) | 55 | 36.8% | 78.9 | 66.1 | 55.3% | 52.6 | 53.8 | 76.6% | 79 | 29.7 | 39.9% | 22.1% | 76.1 | 60.9 | 58.7% | 25% | 27.8% | 69 | 53.2% | 66.5
O=C1CC23OC4ON=C(Br)C4C2C(O)c2ccccc2N13 (stereo not given) | 105 | 110% | 79.9 | 98.8 | 115% | 95.1 | 109 | 107% | 103 | 92.4 | 99% | 90.5% | 79.9 | 105 | 110% | 94.4% | 111% | 94.3 | 88.8% | 114
CSc1cccc(NC(=O)Nc2nc3c(C)cccc3s2)c1 | 114 | 89.8% | 93.5 | 116 | 104% | 104 | 97.3 | 89.3% | 98.7 | 98 | 97.9% | 99.5% | 76.7 | 98.2 | 98.9% | 95.7% | 95.6% | 78.3 | 97.5% | 112
Cc1c(O)c(=O)ccn1-c1nc2ccccc2s1 | 103 | 110% | 96.6 | 93.2 | 87.8% | 90.6 | 105 | 102% | 90 | 84.2 | 38.2% | 93.8% | 95.7 | 110 | 84.1% | 90.4% | 96.2% | 98.3 | 86.7% | 107
CC1(C)CC[C@]2(c3nnc(-c4ccncc4)o3)CC[C@]3(C)C(=CC[C@@H]4[C@@]5(C)CCC(=O)C(C)(C)[C@@H]5CC[C@]43C)[C@@H]2C1 | 91.2 | 62.1% | 86.1 | 87 | 101% | 81.5 | 79.7 | 90.7% | 78.4 | 84.3 | 71.8% | 77.5% | 88.7 | 78.7 | 76.9% | 47.5% | 74.3% | 67.3 | 72.2% | 83.5
CN1CCN(C(=O)[C@@]2(C)CC[C@]3(C)CC[C@]4(C)C(=CC[C@@H]5[C@@]6(C)CC[C@H](OC(=O)c7cccnc7)C(C)(C)[C@@H]6CC[C@]54C)[C@@H]3C2)CC1 | 78.7 | -24.1% (active) | 60.2 | 48.4 | 60.3% | 85.4 | 67.8 | 59.8% | 58.6 | 80.7 | -46.9% (active) | 8.46% (active) | 90.4 | 19.8 | -69.8% (active) | 46.8% | 64.4% | 82.1 | -26.4% (active) | 76.7
C=CCn1c(SCC(=O)Nc2ccc(C(=O)/C=C/c3cc(OC)c(OC)c(OC)c3)cc2)nnc1-c1ccc(Cl)cc1 | 10.8 | 9.24% (active) | 66.2 | 35.5 | -42.4% (active) | 19.8 | 38.9 | 17.2% | 51.3 | 12.6 | -1.47% (active) | -43.1% (active) | 20.1 | 35.2 | -3.31% (active) | 28.3% | 9.64% (active) | 22.1 | -22.4% (active) | 59
CC(C)C[C@H](C(=O)O)N(C)C(=O)[C@@H]1CCCN1C(=O)[C@H](C)OC(=O)[C@H](CCC(N)=O)NC(=O)[C@@H]1CCC(=O)N1 | 106 | 93.2% | 109 | 108 | 135% | 97.4 | 93.7 | 97.7% | 95.2 | 99.9 | 95.9% | 104% | 84.3 | 102 | -37% (active) | 96.6% | 95.6% | 102 | 104% | 103
O=c1[nH]nc(-c2ccccc2)c2sc(NC(=S)Nc3ccc(Cl)cc3)nc12 | 94.8 | 80.6% | 105 | 101 | 102% | 93.3 | 98.3 | 98% | 104 | 97.4 | 89.9% | 74.8% | 84.1 | 102 | 92.1% | 92% | 101% | 92.6 | 92.4% | 110
COc1ccc(NC(=O)c2sc3nc(C)c(C(C)=O)cc3c2N)cc1 | 102 | 86.2% | 115 | 102 | 105% | 102 | 97.7 | 87.8% | 88.7 | 100 | 91.6% | 83.5% | 88.3 | 96.1 | 95% | 92% | 93.8% | 92.9 | 105% | 94.1
Cc1nnc(/N=C2\NC(=O)/C(=C/c3ccsc3)S2)s1 | 98.7 | 97.4% | 80.8 | 108 | 99.8% | 85.1 | 85.9 | 99.7% | 108 | 92 | 88% | 90.6% | 74.3 | 100 | 94.6% | 89.6% | 98.4% | 102 | 87.7% | 101
